According to PubChem BioAssay (NCI):
Several values for one entry are separate records, joined by “and”; a condition that tells them apart may be missing. Identical values can stand only once. Compounds without any hit were thinned out: in the full panel of roughly 79,000, 15% have a hit. Some structures have more than one record in an assay (separate samples or runs), and their calls can disagree. Activity calls are given as the source filed them. No stated cut-off is given here; in the data, active means growth inhibition above about 70%; inactive means the rest.

Tests used:
[1] = NCI Yeast Anticancer Drug Screen. Data for the rad50 strain (AID 155);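 further: 0% = growth of vehicle-only cultures of the same strain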; conditions: S. cerevisiae rad50 strain growth inhibition, stronger effect = higher value
How it was run: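 DNA repair mutant yeast, compound exposure, growth read-out; inhibition is taken relative to vehicle.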

[2] = NCI Yeast Anticancer Drug Screen. Data for the mec2-1 strain (AID 157); conditions: S. cerevisiae mec2-1 strain, stronger effect = higher value
How it was run: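 Each compound was tested on mec2-1 yeast, a strain altered in DNA damage repair or cell cycle control. Growth inhibition is reported relative to vehicle.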

[3] = NCI Yeast Anticancer Drug Screen. Data for the sgs1 mgt1 strain (AID 161);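 further: 0% = growth of cultures given vehicle only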; conditions: S. cerevisiae sgs1 mgt1 strain, stronger effect = higher value
How it was run: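 Test agents were incubated with a DNA-repair-mutant yeast strain. Growth was then read and compared against vehicle-treated controls.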

[4] = NCI Yeast Anticancer Drug Screen. Data for the cln2 rad14 strain (AID 165);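 further: 0% = growth equal to vehicle treated cultures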; conditions: S. cerevisiae cln2 rad14 strain, stronger effect = higher value
How it was run: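 Test compounds were added to cln2 rad14 yeast cultures; inhibition of growth was then determined by comparison with vehicle treatment.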

[5] = NCI Yeast Anticancer Drug Screen. Data for the bub3 strain (AID 167); conditions: S. cerevisiae bub3 mutant strain, stronger effect = higher value
How it was run: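 In this screen, a yeast mutant lacking normal mitotic checkpoint function is challenged with compound. Relative growth versus vehicle gives the inhibition value.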

[6] = NCI Yeast Anticancer Drug Screen. Data for the wt2 strain (AID 169);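 further: 0% = growth of vehicle-treated yeast cultures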; conditions: S. cerevisiae wt2 strain growth inhibition, stronger effect = higher value
How it was run: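 The panel's yeast strains carry defined changes in DNA repair or cell cycle genes. Each strain is grown with compound, and growth loss is scored relative to vehicle.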

[7] = NCI Yeast Anticancer Drug Screen. Data for the mlh1 rad18 strain (AID 175); conditions: S. cerevisiae mlh1 rad18 strain growth inhibition, stronger effect = higher value
How it was run: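 Inhibition values reflect reduced growth of mutant yeast versus vehicle-treated controls following compound exposure; the mutations affect DNA damage repair.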

[8] = at 5.0 µM (retest, dose inferred, filed as 0.5)
[9] = at 50.0 µM (retest, dose inferred, filed as 5.0)

Measured: growth inhibition

CCSC1=C(C)C(=O)c2ccccc2C1=O
active: [1]; [9] 99% | [1]; at 50.0 µM 70.1% | [2]; [9] 99% | [3]; at 50.0 µM 74.2% | [5]; at 50.0 µM 77.2% | [6]; at 100.0 µM 98%
inactive: [1]; [8] 35% | [2]; [8] 32% | [2]; at 50.0 µM 50.1% | [3]; [8] 7% | [3]; [9] 26% | [4]; [8] 44% | [4]; [9] 34% | [4]; at 50.0 µM 41.9% | [5]; [8] -6% | [5]; [9] 36% | [6]; at 1.2 µM 18% | [6]; at 3.7 µM 11% | [6]; at 11.0 µM 6% | [6]; at 33.0 µM 20% | [7]; [8] 11% | [7]; [9] 62% | [7]; at 50.0 µM 55%

Cc1nc(N=C(N)N)nc2ccc3ccccc3c12
active: [1]; at 50.0 µM 80.8% | [3]; [9] 98% | [4]; [9] 99% | [5]; [9] 96% | [6]; at 100.0 µM 97%
inactive: [1]; [8] 39% | [1]; [9] 38% | [2]; [8] 43% | [2]; [9] 69% | [2]; at 50.0 µM 37.9% | [3]; [8] -13% | [3]; at 50.0 µM 64.7% | [4]; [8] 62% | [4]; at 50.0 µM 34.8% | [5]; [8] -14% | [5]; at 50.0 µM 63.9% | [6]; at 1.2 µM 6% | [6]; at 3.7 µM 12% | [6]; at 11.0 µM 0% | [6]; at 33.0 µM 30% | [7]; [8] 28% | [7]; [9] 34% | [7]; at 50.0 µM 69.6%

Cc1ccc(OC(=O)c2ccc(N)cc2O)cc1
inactive: [1]; [8] 48% | [1]; at 50.0 µM 45.1% | [2]; at 50.0 µM 68.2% | [3]; [8] -3% | [3]; at 50.0 µM 42.5% | [4]; [8] 39% | [4]; at 50.0 µM 42.2% | [5]; [8] 24% | [6]; at 1.2 µM 0% | [6]; at 3.7 µM -4% | [6]; at 11.0 µM 15% | [6]; at 33.0 µM 43% | [7]; [8] 33% | [7]; at 50.0 µM 53.3%
active: [1]; [9] 86% | [2]; [8] 83% | [2]; [9] 90% | [3]; [9] 93% | [4]; [9] 97% | [5]; [9] 90% | [5]; at 50.0 µM 77.7% | [6]; at 100.0 µM 86% | [7]; [9] 97%

C[n+]1c2cc(N)ccc2cc2ccc(N)cc21
active: [1]; [9] 98% and 99% | [1]; at 50.0 µM 97.4% and 75.2% | [2]; [9] 99% and 100% | [2]; at 50.0 µM 75.3% and 79% | [5]; [9] 99% and 88% | [5]; at 50.0 µM 86.5% and 81.6% | [6]; at 100.0 µM 84% | [7]; [9] 97% and 100% | [7]; at 50.0 µM 91.3% and 83.5%
67.9% (inactive) and 78.2% (active): [3]; at 50.0 µM
28% (inactive) and 100% (active): [7]; [8]
55% (inactive) and 100% (active): [1]; [8]
11% (inactive) and 100% (active): [2]; [8]
97% (active) and 44% (inactive): [3]; [9]
inactive: [3]; [8] 3% and -17% | [4]; [8] 10% and 35% | [4]; at 50.0 µM 53.9% and 39.6% | [5]; [8] -1% and -18% | [6]; at 1.2 µM -6% | [6]; at 3.7 µM -12% | [6]; at 11.0 µM 4% | [6]; at 33.0 µM 25%
97% (active) and 64% (inactive): [4]; [9]

Nc1ccccc1Oc1ccc(Cl)cc1Cl
active: [1]; at 50.0 µM 92% | [2]; at 50.0 µM 92.7% | [3]; [9] 98% | [3]; at 50.0 µM 93% | [4]; [9] 98% | [4]; at 50.0 µM 92.3% | [5]; [9] 95% | [5]; at 50.0 µM 92.3% | [6]; at 33.0 µM 95% | [6]; at 100.0 µM 99% | [7]; at 50.0 µM 92%
inactive: [1]; [8] 27% | [1]; [9] 48% | [2]; [8] 37% | [2]; [9] 61% | [3]; [8] -21% | [4]; [8] 22% | [5]; [8] -18% | [6]; at 1.2 µM -3% | [6]; at 3.7 µM -16% | [6]; at 11.0 µM -8% | [7]; [8] 15% | [7]; [9] 59%

O=c1c(Cl)c(Cl)cnn1CCCl
active: [1]; [9] 92% | [1]; at 50.0 µM 74.9% | [7]; [9] 71%
inactive: [1]; [8] 40% | [2]; [8] 9% | [2]; [9] 48% | [2]; at 50.0 µM 17.6% | [3]; [8] -1% | [3]; [9] 47% | [3]; at 50.0 µM -15.6% | [4]; [8] 6% | [4]; [9] 32% | [4]; at 50.0 µM 7.15% | [5]; [8] -6% | [5]; [9] 69% | [5]; at 50.0 µM -10.5% | [7]; [8] 15%

CCCCCC(C)c1ccc(O)c(C)c1 (configuration not stated)
inactive: [1]; [8] 49% | [2]; [8] 49% | [2]; at 50.0 µM 56.2% | [3]; [8] -10% | [3]; [9] 43% | [3]; at 50.0 µM 68.9% | [4]; [8] 41% | [4]; at 50.0 µM 61.7% | [5]; [8] 32% | [5]; [9] 55% | [6]; at 1.2 µM 4% | [6]; at 3.7 µM -2% | [6]; at 11.0 µM -6% | [6]; at 33.0 µM 0% | [7]; [8] 45%
active: [1]; [9] 94% | [1]; at 50.0 µM 81.7% | [2]; [9] 95% | [4]; [9] 75% | [5]; at 50.0 µM 86.1% | [6]; at 100.0 µM 99% | [7]; [9] 99% | [7]; at 50.0 µM 72.5%

C=C1CC2(CC(c3ccccc3OC)OC(c3ccccc3OC)C2)OC1=O (configuration not stated)
active: [2]; at 50.0 µM 74.7% | [3]; [9] 70% | [4]; [9] 79% | [4]; at 50.0 µM 71.8% | [7]; [9] 88%
inactive: [1]; [8] 34% | [1]; [9] 58% | [1]; at 50.0 µM 61.1% | [2]; [8] 15% | [2]; [9] 10% | [3]; [8] 26% | [3]; at 50.0 µM 54.2% | [4]; [8] 23% | [5]; [8] 21% | [5]; [9] 14% | [5]; at 50.0 µM 60.5% | [7]; [8] 40%
